Test results taken from PubChem BioAssay AID1159580 (chemical genetic matrix, 2015).
Values joined by “and” are separate entries in the source; they are usually repeats but may differ in a detail not shown here. Identical values can stand only once. Hit rate of the full screen: of about 5,500 compounds, about 2,000 (36%) were called active. Not shown: some 18% with an inconclusive outcome. Cut-off read from the data, not from the text of the source: active = normalized growth mostly below about 0.91 (no sharp cut-off); inconclusive = no clear call, values can overlap the other calls; inactive = mostly above about 0.92. The list shows a part of the results.

Experiment: chemical genetic growth profiling, strain panel (AID 1159580);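 note: tested at 20 µM; growth read once vehicle control cultures reached saturation at 30 °C; 1 = growth at the plate median or of vehicle wells; lower values mean less growth of the strain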
Conditions: growth OD

Measured: normalized growth

CC(CCc1ccccc1)NC(C)C(O)c1ccc(O)cc1 (stereo not given)
inactive: S. cerevisiae deletion strains, locus YJR075W, strain HOC1, hits give low values 1.01 | S. cerevisiae deletion strains, locus YKL009W, strain mrt4, hits give low values 0.988 | S. cerevisiae deletion strains, locus YKL068W, hits give low values 0.987 | S. cerevisiae deletion strains, locus YKL085W, strain MDH1 (second series), hits give low values 0.997 | S. cerevisiae deletion strains, locus YKL085W, strain MDH1, hits give low values 0.997 | S. cerevisiae deletion strains, locus YKL160W, strain elf1, hits give low values 1 | S. cerevisiae deletion strains, locus YKL190W, strain CNB1, hits give low values 0.99 | S. cerevisiae deletion strains, locus YKR001C, strain vps1, hits give low values 0.97 | S. cerevisiae deletion strains, locus YKR026C, strain gcn3, hits give low values 1 | S. cerevisiae deletion strains, locus YKR091W, strain srl3, hits give low values 1 | S. cerevisiae deletion strains, locus YLL001W, strain dnm1, hits give low values 1.01 | S. cerevisiae deletion strains, locus YLL026W, hits give low values 1 | S. cerevisiae deletion strains, locus YLL041C, strain sdh2, hits give low values 0.999 | S. cerevisiae deletion strains, locus YLR027C, strain aat2, hits give low values 0.994 | S. cerevisiae deletion strains, locus YLR039C, strain RIC1, hits give low values 1.01 | S. cerevisiae deletion strains, locus YLR058C, strain SHM2, hits give low values 0.976 | S. cerevisiae deletion strains, locus YLR102C, strain apc9, hits give low values 0.99 | S. cerevisiae deletion strains, locus YLR113W, strain HOG1, hits give low values 0.995 | S. cerevisiae deletion strains, locus YLR221C, strain rsa3, hits give low values 1.02 | S. cerevisiae deletion strains, locus YLR258W, strain gsy2, hits give low values 1 | S. cerevisiae deletion strains, locus YLR262C, strain YPT6 (second series), hits give low values 0.96 | S. cerevisiae deletion strains, locus YLR262C, strain YPT6, hits give low values 0.99 | S. cerevisiae deletion strains, locus YLR268W, strain sec22, hits give low values 1.04 | S. cerevisiae deletion strains, locus YLR320W, strain mms22, hits give low values 1.02 | S. cerevisiae deletion strains, locus YLR330W, strain CHS5, hits give low values 0.997 | S. cerevisiae deletion strains, locus YLR342W, strain FKS1 (second series), hits give low values 1.01 | S. cerevisiae deletion strains, locus YLR342W, strain FKS1, hits give low values 1 | S. cerevisiae deletion strains, locus YLR357W, strain rsc2, hits give low values 0.983 | S. cerevisiae deletion strains, locus YLR370C, strain arc18, hits give low values 1 | S. cerevisiae deletion strains, locus YLR371W, strain rom2, hits give low values 0.974 | S. cerevisiae deletion strains, locus YLR384C, strain iki3, hits give low values 1.01 | S. cerevisiae deletion strains, locus YLR418C, strain cdc73, hits give low values 0.997 | S. cerevisiae deletion strains, locus YML016C, strain PPZ1, hits give low values 0.993 | S. cerevisiae deletion strains, locus YML032C, strain rad52, hits give low values 1 | S. cerevisiae deletion strains, locus YML120C, strain ndi1, hits give low values 1.01 | S. cerevisiae deletion strains, locus YML124C, strain tub3, hits give low values 0.982 | S. cerevisiae deletion strains, locus YMR058W, strain fet3, hits give low values 0.998 | S. cerevisiae deletion strains, locus YMR078C, strain ctf18, hits give low values 0.987 | S. cerevisiae deletion strains, locus YMR125W, strain sto1, hits give low values 1.01 | S. cerevisiae deletion strains, locus YMR129W, hits give low values 0.984 | S. cerevisiae deletion strains, locus YMR205C, strain PFK2, hits give low values 1.02 | S. cerevisiae deletion strains, locus YMR223W, strain ubp8, hits give low values 0.989 | S. cerevisiae deletion strains, locus YMR231W, strain pep5, hits give low values 1 | S. cerevisiae deletion strains, locus YMR263W, strain SAP30, hits give low values 1.01 | S. cerevisiae deletion strains, locus YMR307W, strain GAS1, hits give low values 1.05 | S. cerevisiae deletion strains, locus YNL067W, strain RPL9B, hits give low values 0.995 | S. cerevisiae deletion strains, locus YNL071W, strain lat1, hits give low values 0.999 | S. cerevisiae deletion strains, locus YNL128W, strain TEP1, hits give low values 1.01 | S. cerevisiae deletion strains, locus YNL153C, strain GIM3, hits give low values 1 | S. cerevisiae deletion strains, locus YNL175C, strain NOP13, hits give low values 1.01 | S. cerevisiae deletion strains, locus YNL183C, strain NPR1, hits give low values 0.944 | S. cerevisiae deletion strains, locus YNL197C, strain WHI3, hits give low values 1.01 | S. cerevisiae deletion strains, locus YNL209W, strain ssb2, hits give low values 1 | S. cerevisiae deletion strains, locus YNL224C, strain SQS1, hits give low values 1.01 | S. cerevisiae deletion strains, locus YNL233W, strain BNI4, hits give low values 0.992 | S. cerevisiae deletion strains, locus YNL248C, strain rpa49, hits give low values 0.991 | S. cerevisiae deletion strains, locus YNL250W, strain rad50, hits give low values 0.986 | S. cerevisiae deletion strains, locus YNL271C, strain bni1, hits give low values 0.994 | S. cerevisiae deletion strains, locus YNL298W, strain CLA4, hits give low values 1.01 | S. cerevisiae deletion strains, locus YNL307C, strain MCK1, hits give low values 0.987 | S. cerevisiae deletion strains, locus YNL322C, strain KRE1 (second series), hits give low values 1.01 | S. cerevisiae deletion strains, locus YNL322C, strain KRE1, hits give low values 0.994 and 0.998 | S. cerevisiae deletion strains, locus YNR049C, strain mso1, hits give low values 1 | S. cerevisiae deletion strains, locus YNR052C, strain pop2, hits give low values 1 | S. cerevisiae deletion strains, locus YOL006C, strain TOP1, hits give low values 0.948 | S. cerevisiae deletion strains, locus YOL012C, strain htz1 1.21 | S. cerevisiae deletion strains, locus YOL147C, strain pex11, hits give low values 0.99 | S. cerevisiae deletion strains, locus YOR001W, strain rrp6, hits give low values 0.989 | S. cerevisiae deletion strains, locus YOR061W, strain CKA2, hits give low values 0.962 | S. cerevisiae deletion strains, locus YOR069W, strain VPS5, hits give low values 0.996 | S. cerevisiae deletion strains, locus YOR070C, strain gyp1, hits give low values 0.999 | S. cerevisiae deletion strains, locus YOR080W, strain dia2, hits give low values 0.994 | S. cerevisiae deletion strains, locus YOR083W, strain WHI5 (second series), hits give low values 1.01 | S. cerevisiae deletion strains, locus YOR083W, strain WHI5, hits give low values 1 | S. cerevisiae deletion strains, locus YOR106W, strain vam3, hits give low values 0.985 | S. cerevisiae deletion strains, locus YOR136W, strain idh2, hits give low values 0.988 | S. cerevisiae deletion strains, locus YOR144C, strain elg1, hits give low values 0.992 | S. cerevisiae deletion strains, locus YOR184W, strain ser1, hits give low values 0.99 | S. cerevisiae deletion strains, locus YOR231W, strain MKK1, hits give low values 1.02 | S. cerevisiae deletion strains, locus YOR265W, strain rbl2, hits give low values 1.01 | S. cerevisiae deletion strains, locus YOR270C, strain vph1, hits give low values 0.979 | S. cerevisiae deletion strains, locus YOR290C, strain snf2, hits give low values 1.01 | S. cerevisiae deletion strains, locus YOR316C, strain cot1, hits give low values 0.995 | S. cerevisiae deletion strains, locus YPL051W, strain arl3, hits give low values 1.02 | S. cerevisiae deletion strains, locus YPL078C, strain atp4, hits give low values 1 | S. cerevisiae deletion strains, locus YPL106C, strain sse1, hits give low values 0.977 | S. cerevisiae deletion strains, locus YPL240C, strain hsp82, hits give low values 1 | S. cerevisiae deletion strains, locus YPL241C, strain CIN2, hits give low values 0.997 | S. cerevisiae deletion strains, locus YPL256C, strain CLN2, hits give low values 0.969 | S. cerevisiae deletion strains, locus YPR119W, strain clb2, hits give low values 0.981 | S. cerevisiae deletion strains, locus YPR141C, strain kar3, hits give low values 0.976 | S. cerevisiae deletion strains, locus YPR163C, strain tif3, hits give low values 0.986 | S. cerevisiae deletion strains, locus YPR167C, strain met16, hits give low values 0.989 | S. cerevisiae deletion strains, strain wtn01, hits give low values 1 | S. cerevisiae strains, strain wild type, hits give low values 0.995
